This is part of a sample that, as a whole, favours compounds with a hit. Of some 83,000 tested, about 20% had one in any assay.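 96-well plates, one dose, 48 hours. Percent growth reported; active if below 10.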 Values without a mark were called inactive. Activity calls are given as the source filed them.
Legend:
Assay in all cases: NCI-60 one-dose screen, 48 h (100 = growth as untreated, 0 = no growth, -100 = all killed)
Conditions in all cases: 10 µM unless noted
SR leukemia = test system: SR leukemia
RPMI-8226 leukemia = test system: RPMI-8226 leukemia
OVCAR-8 ovarian = test system: OVCAR-8 ovarian
OVCAR-4 ovarian = test system: OVCAR-4 ovarian
SK-OV-3 ovarian = test system: SK-OV-3 ovarian
IGROV1 ovarian = test system: IGROV1 ovarian
OVCAR-3 ovarian = test system: OVCAR-3 ovarian
HS 578T breast = test system: HS 578T breast
NCI/ADR-RES ovarian = test system: NCI/ADR-RES ovarian
T-47D breast = test system: T-47D breast
BT-549 breast = test system: BT-549 breast
MDA-MB-435 melanoma = test system: MDA-MB-435 melanoma
SW-620 colon = test system: SW-620 colon
MCF7 breast = test system: MCF7 breast
HCT-116 colon = test system: HCT-116 colon
HCC-2998 colon = test system: HCC-2998 colon
KM12 colon = test system: KM12 colon
OVCAR-5 ovarian = test system: OVCAR-5 ovarian

Row | SMILES | growth (SR leukemia) | growth (RPMI-8226 leukemia) | growth (OVCAR-8 ovarian) | growth (OVCAR-4 ovarian) | growth (SK-OV-3 ovarian) | growth (IGROV1 ovarian) | growth (OVCAR-3 ovarian) | growth (HS 578T breast) | growth (NCI/ADR-RES ovarian) | growth (T-47D breast) | growth (BT-549 breast) | growth (MDA-MB-435 melanoma) | growth (SW-620 colon) | growth (MCF7 breast) | growth (HCT-116 colon) | growth (HCC-2998 colon) | growth (KM12 colon) | growth (OVCAR-5 ovarian) [%]
1 | CCOC(=O)c1c(NCC(=O)Nc2cccc([N+](=O)[O-])c2)sc2c1CCCC2 | 11.7% | -10.7% (active) | -18.2% (active) | -45.2% (active) | -67.3% (active) | -19.6% (active) | -39.7% (active) | -14.8% (active) | -36.7% (active) | -28.2% (active) | -57.3% (active) | -91.5% (active) | -2.82% (active) | -12.8% (active) | -21% (active) | -76.5% (active) | -20.4% (active) | –
2 | CCNC(=O)Oc1ccc(/C(=C(/C)c2ccc(Cl)cc2)c2ccc(OCCN3CCCC3)cc2)cc1 | 23.2% | – | 87.7% | 88.6% | 106% | 78.1% | 99.8% | 92.8% | 78.7% | 56.8% | 90.4% | 89.8% | 83.1% | 25.3% | 53.1% | 77.4% | 95.5% | 90.5
3 | COC(=O)Nc1ccc(-c2nc(-c3cccc(O)c3)c(-c3ccnc(Br)c3)[nH]2)cc1 | 32.7% | – | 35.6% | 45.5% | 79.3% | 65.7% | 50.8% | 27.7% | 76.1% | 34.7% | 66.1% | – | 70.3% | 14.6% | 49.7% | 84.7% | 50.7% | 92.9
4 | N#C/C(=C\c1ccc2ccccc2c1)C(=O)Nc1sc2c(c1C#N)CCC2 | 90.9% | 105% | 100% | 105% | 99.8% | 107% | – | 104% | 103% | 87.5% | 94.6% | 107% | 111% | 94.8% | 106% | 113% | 101% | –
5 | Oc1ccc(CSc2nnc(-c3ccncc3)n2-c2ccccc2)c2cccnc12 | 35.6% | 13.6% | 18.3% | 17% | 9.36% (active) | – | 5.81% (active) | 15.4% | 9.52% (active) | 14.5% | 41.9% | 20% | 16.5% | 2.74% (active) | 22.5% | – | 16.9% | –
6 | O=C(COc1cccc2cccnc12)Nc1ccc(C(=O)/C=C/c2ccc(Cl)cc2)cc1 | 61.1% | 7.02% (active) | 94.4% | 92% | 105% | 88.8% | 100% | 98.8% | 79.2% | 74.8% | 87.9% | 92.6% | 93.6% | 17.1% | – | – | 86.5% | –
7 | C#C[C@]1(O)CC[C@H]2[C@@H]3CC=C4c5sc(Nc6cccc(C)n6)nc5CC[C@]4(C)[C@H]3CC[C@@]21C | -25% (active) | -33.2% (active) | 39% | 56.6% | -7.51% (active) | 45.5% | – | -15.8% (active) | 38.5% | 37.7% | 23.1% | -41.5% (active) | -22.6% (active) | -41.5% (active) | 14.4% | – | – | –
8 | Oc1ccc(CSc2nnc(-c3ccc(Br)cc3)o2)c2cccnc12 | 42.3% | 10.8% | 27.7% | 22% | 50.2% | 31.6% | 27.4% | -2.18% (active) | 13.4% | 28.5% | 43% | 29.3% | 17.7% | 16% | 23% | 44.9% | 19.1% | –
9 | COc1cc(O)c2c(c1)[C@H]1O[C@@H]1C[C@H](O)[C@H](O)C(=O)/C=C\C[C@H](C)OC2=O | 22.3% | 24.5% | 59.3% | 27% | 80.2% | 39% | 32.1% | 76.6% | 78.7% | 30.1% | 2.6% (active) | 19.2% | 21.8% | 43.3% | 27.7% | 65.1% | 90.4% | –
10 | COc1cc2oc(-c3cccc(NC(=O)c4cc(NC(=O)[C@H](C)NC(=O)OC(C)(C)C)ccc4C)c3)cc(=O)c2c(OC)c1OC | 25.1% | 45% | 42.6% | 63.9% | 115% | 60.6% | – | 38.2% | 87.3% | 28.2% | 84.9% | 90% | 92.9% | 67% | 58% | 78.6% | – | –
11 | CCN1C(=O)N(CC)C2SC(N/N=C/c3cccs3)=NC21 (configuration not stated) | 15.1% | 23.3% | -4.75% (active) | 62.5% | 31.9% | 23.7% | – | – | -0.335% (active) | 68.8% | -40% (active) | -31.7% (active) | 19.8% | 17.3% | 3.01% (active) | 15.4% | 6.21% (active) | –
12 | O=C1c2c(c3c4cc(Br)ccc4[nH]c3c3ccc4ccccc4c23)C(=O)N1CCN1CCNCC1 | -14.3% (active) | -9.87% (active) | 57.3% | 103% | 93.6% | 68.5% | – | 115% | 69.5% | 61.8% | 87.6% | 92.5% | -58.4% (active) | -73.7% (active) | 11.2% | 51.5% | 88.6% | –
13 | O=C1[C@H]2Cc3c([nH]c4ccccc34)[C@@H](c3c(Cl)cccc3Cl)N2C(=O)CN1C1CCN(Cc2ccccc2)CC1 | 32.7% | 60.3% | 74.5% | 83.9% | 115% | 70.3% | 109% | 87.6% | 92.8% | 102% | 106% | 0.213% (active) | 44.5% | 47.5% | – | 102% | 84.5% | –
14 | CCN1C/C(=N\S(=O)(=O)c2ccccc2)N(CC)C1=S | 101% | – | 99.7% | 106% | 118% | 107% | 119% | 105% | 99.8% | 102% | 97.3% | – | 107% | 97.3% | 91.5% | 98.4% | 103% | 103
